Source: PubChem BioAssay
MARV entry inh – qHTS for inhibitors of binding or entry into cells for Marburg Virus. Marburg virus pseudotyped entry inhibition, cell reporter. Potency, µM (doses to about 37.8 µM), actives largely listed as inhibitors. actives 1.8% (n = 300,000). AID 540276, 2011; calls by dose curve; tested in HEK293 cells
Shiga toxin inh – A qHTS for Small Molecule Inhibitors of Shiga Toxin; AID 2315, 2010; actives 9.2% (n = 290,000); Vero cells, Shiga toxin protein synthesis inhibition reporter; inhibition, % at 38.7 µM; in the data active = inhibition mostly above about 28%, no sharp cut-off; inactive = mostly below about 43%
Pf growth 96h – Primary qHTS for delayed death inhibitors of the malarial parasite plastid, 96 hour incubation; actives 6.9% (n = 320,000); Potency, µM (series often up to 28.7 µM), actives largely listed as inhibitors; P. falciparum luciferase reporter growth, 96 h
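Erythrocytes infected with luciferase-expressing P. falciparum were dispensed at 2% hematocrit and 0.05% parasitemia (final), then incubated with compounds 96 hours at 37 C in 5% CO2. Luminescence after detection reagent addition reported growth.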
CHX counter – Cycloheximide Counterscreen for Small Molecule Inhibitors of Shiga Toxin; cell reporter, cycloheximide protein synthesis inhibition counterscreen; max response, %; actives 12% (n = 300,000); AID 2314, 2010; in the data active = max response mostly above about 13%, no sharp cut-off; inactive = mostly below about 14%; also: read at 38.3 µM for the half of the compounds with a filed dose
Pf growth 48h – Primary qHTS for delayed death inhibitors of the malarial parasite plastid, 48 hour incubation; P. falciparum luciferase growth in erythrocytes, 48 h; Potency, µM (series often up to 28.7 µM), usual class: inhibitors; actives 5.9% (n = 310,000); AID 504832, 2011
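Firefly luciferase activity from engineered P. falciparum reports growth; inhibitors lower the luminescent signal. Cultures contained 2% hematocrit erythrocytes at 0.1% final parasitemia.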
Lassa entry inh – qHTS for Inhibitors of binding or entry into cells for Lassa Virus; Lassa virus pseudotype entry inhibition, cell reporter; Potency, µM (highest dose often 37.9 µM), actives largely listed as inhibitors; actives 1.2% (n = 300,000); AID 540256, 2011; calls by dose curve; tested in HEK293 cells; also: nearly all actives have a fitted effect of over 50% in size
Hits are given with their value; i = inactive; ? = inconclusive; nt = no result shown; [ ] = remark or other dose. Hits are enriched below; roughly 19% of the tested compounds scored in any of these assays. Unless noted, calls follow the shape of the dose curve; as a rule, active = well fitted inhibition curve with a large enough effect; inconclusive = small, poorly fitted or top-dose-only effect, or another doubt; inactive = no such curve, though single readings can be large or run the other way.

SMILES	MARV entry inh	Shiga toxin inh	Pf growth 96h	CHX counter	Pf growth 48h	Lassa entry inh
COc1ccccc1NC(=O)c1ccc(NC(=O)COC(=O)C(C)C)cc1	i	i	6.6µM	i	7.4µM	i
O=C(Nc1ccccc1)c1ccc2nc(-c3ccco3)c(-c3ccco3)nc2c1	i	i	nt	i	?	?
COc1ccc(-c2noc3c2-c2nc(C4CCCCC4)sc2CC3)cc1	nt	i	i	i	i	nt
CC(=O)c1ccc(NC(=O)Cn2c(=O)c3cccn3c3ccccc32)cc1	nt	nt	nt	nt	nt	1.78µM
O=C(Nc1ccc(Cl)cc1C(F)(F)F)c1ccccc1	i	i	?	16	i	?
CC1CCc2cc(F)cc3c(=O)c(C(=O)O)cn1c23 (stereo not drawn)	i	i	?	i	i	i
CCc1ccccc1NC(=O)CN(C)S(=O)(=O)c1cccc2nsnc12	i	nt	nt	nt	nt	i
N/C(=N/OC(=O)c1ccccc1Cl)c1nonc1N	i	90	i	38	i	i
N#Cc1c(-c2ccccc2)cc2nc3ccccc3n2c1N	?	i	?	24	i	?
CCOc1ccccc1NS(=O)(=O)c1ccc2c(c1)n(C)c(=O)c(=O)n2C	?	i	i	i	i	i
CN(C)CC/C=C1\c2ccccc2Sc2ccc(Cl)cc21	?	i	13µM	i	15µM	?
COc1ccc(OC)c2c1C(=O)C(Cl)=C(Cl)C2=O	nt	i	i	15	i	nt
O=C(Nc1nc2n(n1)C(c1ccc(F)cc1)C=C(c1ccc(Cl)cc1)N2)c1ccco1 (stereo not drawn)	i	nt	nt	nt	nt	i
O=C(O)c1ccc2c(c1)ncn2C1CCCCCC1	i	i	nt	i	nt	i
CN(C)CCOC(=O)C1(c2ccccc2)CCCC1	i	i	i	i	nt	i
Cc1ccc(N2C(=O)/C(=C/c3cccnc3)SC2=S)cc1	i	i	i	i	i	i
C=C(C)C(=O)Nc1cccc(C2=NOC3(C2)C[C@@H](C(N)=O)N(C(=O)C2(C)CC2)C3)c1 (stereo partly drawn)	nt	i	i	i	i	nt
CCN(CCCNC(=O)CN(C)S(=O)(=O)c1cccc2nsnc12)c1ccccc1	i	i	12µM	i	?	i
CCOC(=O)CCC(=O)Nc1ccc(S(=O)(=O)N2CCCCC2)cc1	i	i	5.22µM	i	i	i
CC(/C=C1\SC(=S)N(NC(=O)c2ccc(C)cc2)C1=O)=C\c1ccccc1	?	i	i	i	i	?
Cc1cc(NS(=O)(=O)c2ccc(NC(=O)COc3c(C)cc(Br)cc3C)cc2)no1	i	i	9.28µM	i	i	?
COc1cc(C=O)ccc1OC(=O)c1ccncc1	nt	i	i	i	i	nt
COc1cc(C(=O)OCCCN(C)C)cc(OC)c1OC	i	i	i	i	i	i
CC(C)OCCCn1c(SCc2ccccc2Cl)nc2c(sc3ccccc32)c1=O	nt	nt	nt	nt	nt	i
O=C(O)CCCCCCCCCCC1CCC(O)C1O (stereo not drawn)	?	nt	nt	nt	nt	i
SMILES	MARV entry inh	Shiga toxin inh	Pf growth 96h	CHX counter	Pf growth 48h	Lassa entry inh
CCC(=O)N(Cc1cc(=O)[nH]c2ccccc12)c1ccccc1C	i	i	?	i	?	i
CN(CC(=O)N1CCN(Cc2ccccc2)CC1)S(=O)(=O)c1cccc2nsnc12	nt	i	4.1µM	i	i	nt
O=P(c1ccccc1)(c1ccccc1)c1nc(-c2ccc(Cl)cc2)oc1N1CCOCC1	?	i	i	i	10µM	i
CCN(c1ccccc1)S(=O)(=O)c1ccc(C(=O)Nc2ncccc2O)cc1	i	i	5.9µM	i	?	i
Cc1ccc(S(=O)(=O)Nc2ccc(NC(=O)Nc3cccc(C(F)(F)F)c3)cc2)cc1	?	i	?	i	13µM	?
CCCCCCSc1ccc([C@@H]2[C@H]3C(=O)N(CC)C(=O)[C@H]3[C@]3(C(=O)OC)CCCN23)cc1	nt	nt	10.4µM	nt	?	nt
Cn1c(S(=O)(=O)c2ccc([N+](=O)[O-])cc2)nc(Br)c1Br	?	i	9.3µM	i	?	i
c1cnc2ccc(-c3ccc4ncccc4c3)cc2c1	?	nt	?	26.7	i	4.47µM
CN(C)C(=O)Oc1ccc2ccccc2c1Cl	?	i	i	30	nt	?
COc1ccc(NC(=O)COc2cccc3c2OC(C)(C)C3)cc1OC	nt	nt	?	nt	i	nt
O=C(NCc1ccccn1)c1ccc(Br)s1	i	32.1	nt	17.4	3.7µM	i
COc1cc(CNc2ccc3c(c2)CCC3)cc(OC)c1O	i	63	i	30	i	i
Cc1cccc[n+]1CC(=O)c1ccc(NC(=O)c2ccccc2)cc1	nt	i	i	i	2.94µM	nt
CCN(CC)C(=O)Oc1ccc2ccccc2c1Cl	?	80	?	43	i	?
O=C(O)c1cc(C2CC2)nc2ccccc12	i	i	i	i	i	i
COc1cc(C=C2C(=O)NC(=O)NC2=O)ccc1OS(=O)(=O)c1ccccc1[N+](=O)[O-]	?	57.4	?	i	i	i
COc1cc(NC2CCCCC2O)c2nc(-c3ccc(Cl)cc3)ccc2c1 (stereo not drawn)	nt	134.5	1.85µM	85.2	1.85µM	nt
O=C1NC(=O)C(=Cc2ccc3c(c2)OCO3)C(=O)N1	nt	i	9.3µM	i	i	nt
O=C(CSc1ncn[nH]1)Nc1ccc(Cl)c(Cl)c1	i	i	nt	i	i	i
O=C(NCC1CCCO1)c1ccc(N2CCCCC2)c([N+](=O)[O-])c1 (stereo not drawn)	?	44.5	?	43.0	i	?
N=C(N)SCc1cn2ccccc2n1	i	i	i	i	i	i
O=c1c2ccccc2nc(SCc2cn3ccsc3n2)n1-c1ccc(F)cc1	?	i	?	i	?	11µM
O=c1oc2ccccc2c(NC2CCCCC2)c1NS(=O)(=O)c1ccc(Br)cc1	i	i	10µM	i	i	i
Cc1cc(O)c(CN(C)C)c2c1C(=O)/C(=C/c1ccco1)O2	nt	i	5.2µM	i	6.6µM	nt
CSC1=NCCN1C(=O)Cc1ccc(F)cc1	i	i	9.3µM	i	nt	nt
CC1CCN(C(=O)c2cccc(NC(=O)c3cccs3)c2)CC1	i	i	i	i	i	nt
COc1ccc(OC)c(S(=O)(=O)N(C(C)=O)c2ccc3oc(=O)sc3c2)c1	i	i	?	i	i	i
COc1ccccc1NC(=O)CC1C(=O)Nc2ccccc2N1C(=O)c1ccccc1 (stereo not drawn)	?	i	?	i	i	i
N=c1c(S(=O)(=O)c2ccc(Br)cc2)cc2c(=O)n3ccccc3nc2n1C1CCCCC1	nt	i	3.7µM	i	8.28µM	nt
COc1ccc(S(=O)(=O)/N=C2/NC(=O)/C(=C/c3ccco3)S2)cc1	i	i	i	i	i	i
